VP16 counter = Gal4-VP16 reporter inhibition counter-screen; Potency, µM (titrated, usually from 53.6 µM), without a hit: top-dose activity, negative = inhibition, hits mostly inhibitors; actives 3.5% (n = 310,000); Drosophila S2 Gal4-VP16 UAS-luciferase, luminescence, 20 h;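 also: Gal4-VP16 expression switched on by copper sulfate through the metallothionein promoter; potency is read from the fitted curve at half-maximal effect; % is scaled to controls: 0 for no effect and ±100 for the full control effect; nearly all actives have a fitted effect of over 50% in size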
uPA surface inh = cell surface uPA generation inhibition. cell surface uPA generation assay, qHTS. actives 0.31% (n = 330,000). AID 540303. Potency, µM (titrated, usually from 38.3 µM), without a hit: at the highest dose activity change, negative = inhibition, actives largely listed as inhibitors; active = well fitted inhibition curve with a large enough effect; inconclusive = small, poorly fitted or top-dose-only effect; inactive = no such curve, though single readings can be large or run the other way; tested in mouse RAW 264.7 cells; also: potency is read from the fitted curve at half-maximal effect; % is scaled to controls: 0 for no effect and ±100 for the full control effect; nearly all actives have a fitted effect of over 55% in size
TRPV1 agonist = agonists of human vanilloid receptor 1 (TRPV1); TRPV1-expressing cells, Fluo-8 calcium influx, agonist mode; Q8NER1; activation, % at 8.33 µM; actives 0.19% (n = 320,000); AID 540275; in the data active = activation above about 80%; inconclusive = between about 30% and that limit; also: 0% is about no effect
Target sequence (Q8NER1 whole entry, looked up): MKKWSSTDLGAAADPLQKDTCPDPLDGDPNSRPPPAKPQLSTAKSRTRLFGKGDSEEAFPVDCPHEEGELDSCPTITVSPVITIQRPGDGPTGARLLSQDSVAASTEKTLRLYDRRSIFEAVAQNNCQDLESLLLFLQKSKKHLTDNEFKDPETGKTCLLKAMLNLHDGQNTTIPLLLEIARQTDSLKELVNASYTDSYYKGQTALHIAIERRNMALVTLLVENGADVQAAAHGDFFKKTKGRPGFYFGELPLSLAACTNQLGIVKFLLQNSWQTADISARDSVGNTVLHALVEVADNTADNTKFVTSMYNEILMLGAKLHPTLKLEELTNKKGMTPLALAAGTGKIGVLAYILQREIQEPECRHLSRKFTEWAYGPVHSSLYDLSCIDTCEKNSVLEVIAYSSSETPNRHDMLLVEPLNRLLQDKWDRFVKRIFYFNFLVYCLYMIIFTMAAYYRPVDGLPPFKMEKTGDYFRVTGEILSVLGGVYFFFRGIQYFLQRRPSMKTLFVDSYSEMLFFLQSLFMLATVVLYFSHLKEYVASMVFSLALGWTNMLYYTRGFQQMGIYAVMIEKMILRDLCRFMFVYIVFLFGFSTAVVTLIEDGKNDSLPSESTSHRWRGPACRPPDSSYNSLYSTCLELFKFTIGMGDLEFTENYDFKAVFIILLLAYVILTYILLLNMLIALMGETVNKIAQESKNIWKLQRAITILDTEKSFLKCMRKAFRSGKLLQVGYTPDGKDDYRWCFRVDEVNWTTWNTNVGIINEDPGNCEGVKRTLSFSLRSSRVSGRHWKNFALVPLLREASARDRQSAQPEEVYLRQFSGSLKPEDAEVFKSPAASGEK
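TRPV1-expressing cells were cultured overnight at 35.5C and loaded with Fluo-8 calcium dye for 40 to 90 min at room temperature. After a 10 s baseline, compound was added and calcium influx was read kinetically for 3 min (ex 480/em 520 nm).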
RORgamma inh = ROR gamma (mouse) transcription inhibition; P51450; Potency, µM (doses to about 53.6 µM), without a hit: top-dose activity change, negative = inhibition, most hits filed as inhibitors; actives 5.4% (n = 310,000); Drosophila S2 Gal4-RORgamma UAS-luciferase reporter, 20 h; also: potency is read from the fitted curve at half-maximal effect; % is scaled to controls: 0 for no effect and ±100 for the full control effect; nearly all actives have a fitted effect of over 60% in size
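Drosophila S2 cells stably expressing Gal4-DBD/mouse RORγ fusion under metallothionein promoter plus UAS-luciferase; compound 1 h, then 700 uM CuSO4 induction for 20 h at ambient temperature; inhibition read as reduced luminescence.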
TRPV1 potentiator = enhances activation of the human vanilloid receptor TRPV1. TRPV1-expressing cells, Fluo-8 calcium influx, capsaicin EC20 potentiation. actives 0.02% (n = 320,000). AID 540277. potentiation, % at 8.33 µM; in the data active = potentiation above about 80%; inconclusive = between about 30% and that limit; also: 0% is about no effect
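Fluo-8 calcium influx in TRPV1-expressing cells, kinetic read (ex 480/em 520 nm). Compound added and read 3 min for agonist activity, followed by capsaicin at EC20 final and 2 min further read for enhancement.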
An asterisk follows results filed as active; ? = inconclusive; . = no result given; [ ] = remark or other dose. Compounds with a hit are over-represented: about 5.8% of the library has one in this group of screens. Unless noted, calls follow the shape of the dose curve; as a rule, active = well fitted curve in the direction sought with a large enough effect; inconclusive = small, poorly fitted or top-dose-only effect, or another doubt; inactive = no such curve, though single readings can be large; an effect the other way counts as inactive or inconclusive.

SMILES | VP16 counter | uPA surface inh | TRPV1 agonist | RORgamma inh | TRPV1 potentiator
Cc1cc(C)cc(NC(=S)N2CCN(c3ccc(F)cc3)CC2)c1 | -25% | -10% | 8 | 7.1µM* | -4
COc1ccc(OCC(=O)N/N=C2/C=C(C)CC2)cc1 | 8% | -1% | 4 | -39% | -12
COc1nc(N/N=C/c2ccc(C)cc2)nc(N2CCCCC2)n1 | 3% | 0% | ? | -38% | -11
CCc1ccc(/C=N/NC(=O)c2cc(C3CC3)nc3ccc(Br)cc23)s1 | 1.6µM* | -5% | 3 | 2.2µM* | 5
CCOC(=O)C1=C(C)NC(C)=C(C(=O)OCC)C1c1ccccc1C=CC(=O)OC(C)(C)C | ? | . | . | 3%[10 µM] | .
CC(C)(C)OC(=O)CNC(=O)c1nc[nH]c1C(=O)N1CCc2ccccc2C1 | ? | -10% | 4 | 11µM* | 23
CC1=NN(C(N)=S)C(=O)C1N=Nc1ccc([N+](=O)[O-])cc1 (stereo not drawn) | 1.3µM* | -5% | 2 | 0.16µM* | 4
Cn1/c(=N/N=C/c2ccccn2)sc2ccccc21 | ? | -3% | ? | 10µM* | -13
Cc1cc(C)nc(SCc2ccc(C(=O)N/N=C/c3cccc(O)c3O)cc2)n1 | 1.6µM* | -18% | 2 | 1.4µM* | 8
C[C@@H](CCc1ccccc1)NC[C@H](O)c1ccc(O)c(C(N)=O)c1 | -3%[17 µM] | . | . | 4%[16.9 µM] | .
CCOc1ccccc1NC(=S)Nc1ccccc1F | ? | 7% | -5 | 11µM* | -9
NNC(=S)Nc1ccc(S(=O)(=O)N2CCOCC2)cc1 | 3% | -1% | -1 | ? | -1
COc1ccc(-c2n[nH]c(=S)n2-c2ccc(Br)cc2)cc1OC | ? | -5% | 1 | 20µM* | -4
COc1ccc(-n2c(-c3cccc(C)c3[N+](=O)[O-])n[nH]c2=S)cc1 | -6% | 0% | 1 | 7.9µM* | 11
CCN(CC(=O)Nc1c(F)cccc1F)C(=O)Cc1ccc2c(c1)OCCO2 | . | 13% | 0 | . | -1
CCCCN1CN(Cc2ccco2)CNC1=S | ? | -16% | 0 | 13µM* | -2
CS[C@@H]1SC[C@H]2C(=O)N(C)C(C(C)C)C(=O)OC[C@@H](NC(=O)c3cnc4ccccc4n3)C(=O)N[C@@H](C)C(=O)N(C)[C@H]1C(=O)N(C)C(C(C)C)C(=O)OC[C@@H](NC(=O)c1cnc3ccccc3n1)C(=O)N[C@@H](C)C(=O)N2C (stereo partly drawn) | -1% | . | . | 0.04µM* | .
Brc1csc(C=Nc2ccc3c(c2)OCCOCCOCCOCCO3)c1 | -7% | -5% | -1 | -14% | -2
CC(=O)N1CCN(c2ccc(NC(=O)c3ccco3)cc2)CC1 | -10% | -4% | -1 | -24% | -34
COc1cc(C(=O)Nc2nc3ccccc3[nH]2)ccc1OC(F)F | 7.9µM* | -12% | 1 | 5µM* | 16
CCc1ccc(C2/C=C\CNC(c3ccccc3)C(=O)N2Cc2ccc(C)cc2)cc1 (stereo not drawn) | -6% | . | . | -26% | .
O=C(CSc1nc2ccccc2c(=O)n1Cc1ccc(F)cc1)NCc1cccs1 | 5µM* | -3% | 14 | 2.8µM* | -29
O=C(CNC(=O)c1ccc(Br)o1)NCC1COc2ccccc2O1 (stereo not drawn) | . | 12% | . | . | .
COC(=O)C/C=C\[C@@H](C)[C@@H](/C=N\O[C@@H](C)c1cc(-c2c(C)cc(C)cc2C)no1)NS(=O)(=O)c1ccc(C)cc1 | -8%[10 µM] | . | . | -15%[10 µM] | .
COc1ccc(Cl)cc1NC(=O)CCc1ccccc1 | -3% | -3% | -1 | 6% | 27
SMILES | VP16 counter | uPA surface inh | TRPV1 agonist | RORgamma inh | TRPV1 potentiator
O=C(O)c1ccc(/C=N/Nc2ccc(Cl)nn2)cc1 | -7% | 3% | -1 | -36% | 5
Cc1ccc(NC(=S)c2ccncc2)c(C)c1 | -7% | ? | 13 | ? | -17
C/C(=N\Nc1cc(N2CCCCC2)nc(C)n1)c1ccc(Br)cc1 | 6.3µM* | ? | 17 | ? | -2
Fc1cccc(/C=C2\CCCC3=C2NC(=S)NC3c2cccc(F)c2)c1 (stereo not drawn) | 3.5µM* | -10% | 3 | 2.8µM* | -2
O=C1[C@H]2[C@H]3[C@H](O)[C@H](O)C/C(=N/OCc4ccccc4)[C@@H]3CC[C@@H]2C(=O)N1C1CCCCC1 | -6%[10 µM] | . | . | 3%[10 µM] | .
Cc1ccccc1C(=O)NC(=S)Nc1sc2c(c1C#N)CCCC2 | 11µM* | -6% | 1 | 3.5µM* | 6
O=C(NCc1nc2ccccc2[nH]1)C1CCCCC1 | -8% | -4% | 2 | 9% | 4
C=CCn1c(C(CC)CC)nc2ccccc21 | -14% | -1% | -5 | 6.3µM* | 7
COc1ccc(C(=O)NC(=S)NCc2ccco2)cc1OC | 16%[0.365 µM] | -1% | -4 | 18µM* | 14
Cc1ccc2cc3cc(C(=O)NC4CCCCC4)oc3nc2c1 | ? | 7% | ? | 0.56µM* | -16
Nc1ccccc1SSc1ccccc1N | ? | ? | 2 | ? | -17
COC(=O)[C@@]1(Cc2ccc(F)cc2)[C@H]2c3cc(C(=O)N(C)C)n(Cc4nc5ccccc5[nH]4)c3C[C@H]2CN1C(=O)c1ccccc1 | -20% | ? | 1 | 2% | 1
O=C(NCCc1ccc(Cl)cc1)C1CCN(C(=O)c2sccc2-n2cccc2)CC1 | -6% | -1% | 0 | ? | 4
C/C(=N\NC(N)=S)C1=CCC2C3CC[C@H]4CC(O)CC[C@]4(C)C3CC[C@]12C (stereo partly drawn) | ? | ? | -1 | 2.5µM* | 7
CC(=O)C1(O)Cc2c(O)c3c(c(O)c2C(OC2CC(N)C(O)C(C)O2)C1)C(=O)c1c(O)cccc1C3=O (stereo not drawn) | ? | . | . | 11µM* | .
CC(C)n1c(-c2ccccc2)nc(=S)c2c1CCCC2 | -6% | . | -1 | ? | 2
Cc1ccc(-c2csc(NC(=O)CN3CCOCC3)n2)cc1C | 1% | 0% | 95* | 35% | -14
N/C(COc1ccccc1)=N\NC(=O)c1cccnc1Oc1ccccc1 | 1.4µM* | 3% | -3 | ? | ?
COc1ccccc1C(=O)NC(=S)Nc1cccnc1Cl | ? | -15% | 10 | 10µM* | -7
COc1ccc(CCn2c(=S)[nH]c3ccc(N4CCOCC4)cc3c2=O)cc1OC | ? | 19% | -2 | 13µM* | 1
COc1ccc(OCCCC(=O)OCC(=O)Nc2nnc(-c3ccccc3)o2)cc1 | . | ? | -4 | . | 14
COC1=C(Br)C(=O)c2ncccc2C1=O | . | -10% | . | . | .
COc1ccc(C(=O)c2coc3c2C(=O)C(=O)c2ccccc2-3)cc1 | ? | -5% | 5 | 11µM* | 2
Cn1ccnc1C(O)(c1nnc(-c2ccccc2)o1)C(F)(F)F (stereo not drawn) | ? | 1% | 5 | 7.1µM* | -5
COc1ccc(C(=O)NC(=S)NNC(=O)c2ccncc2)cc1Br | . | 8% | 0 | . | 16
CC(C)CC(CSc1ccc(Br)cc1)N1CCN(C)CCC1=O (stereo not drawn) | -11% | . | . | 1% | .

Bioassay records as filed in PubChem.
